# Most compounds without a hit are left out; they make up all but 3% or so of the library.
# KDM5B inh: KDM5B demethylase inhibition; Q9UGL1; KDM5B demethylase, FDH-coupled NADH fluorescence (FDH is formaldehyde dehydrogenase); Potency, µM (titrated, usually from 57.7 µM), hits mostly inhibitors; hit rate 2.6% among 220,000; note: potency is the fitted concentration of half-maximal effect; 0% is about no effect; nearly all actives have a fitted effect of over 70% in size
# Target sequence (Q9UGL1 whole entry, looked up): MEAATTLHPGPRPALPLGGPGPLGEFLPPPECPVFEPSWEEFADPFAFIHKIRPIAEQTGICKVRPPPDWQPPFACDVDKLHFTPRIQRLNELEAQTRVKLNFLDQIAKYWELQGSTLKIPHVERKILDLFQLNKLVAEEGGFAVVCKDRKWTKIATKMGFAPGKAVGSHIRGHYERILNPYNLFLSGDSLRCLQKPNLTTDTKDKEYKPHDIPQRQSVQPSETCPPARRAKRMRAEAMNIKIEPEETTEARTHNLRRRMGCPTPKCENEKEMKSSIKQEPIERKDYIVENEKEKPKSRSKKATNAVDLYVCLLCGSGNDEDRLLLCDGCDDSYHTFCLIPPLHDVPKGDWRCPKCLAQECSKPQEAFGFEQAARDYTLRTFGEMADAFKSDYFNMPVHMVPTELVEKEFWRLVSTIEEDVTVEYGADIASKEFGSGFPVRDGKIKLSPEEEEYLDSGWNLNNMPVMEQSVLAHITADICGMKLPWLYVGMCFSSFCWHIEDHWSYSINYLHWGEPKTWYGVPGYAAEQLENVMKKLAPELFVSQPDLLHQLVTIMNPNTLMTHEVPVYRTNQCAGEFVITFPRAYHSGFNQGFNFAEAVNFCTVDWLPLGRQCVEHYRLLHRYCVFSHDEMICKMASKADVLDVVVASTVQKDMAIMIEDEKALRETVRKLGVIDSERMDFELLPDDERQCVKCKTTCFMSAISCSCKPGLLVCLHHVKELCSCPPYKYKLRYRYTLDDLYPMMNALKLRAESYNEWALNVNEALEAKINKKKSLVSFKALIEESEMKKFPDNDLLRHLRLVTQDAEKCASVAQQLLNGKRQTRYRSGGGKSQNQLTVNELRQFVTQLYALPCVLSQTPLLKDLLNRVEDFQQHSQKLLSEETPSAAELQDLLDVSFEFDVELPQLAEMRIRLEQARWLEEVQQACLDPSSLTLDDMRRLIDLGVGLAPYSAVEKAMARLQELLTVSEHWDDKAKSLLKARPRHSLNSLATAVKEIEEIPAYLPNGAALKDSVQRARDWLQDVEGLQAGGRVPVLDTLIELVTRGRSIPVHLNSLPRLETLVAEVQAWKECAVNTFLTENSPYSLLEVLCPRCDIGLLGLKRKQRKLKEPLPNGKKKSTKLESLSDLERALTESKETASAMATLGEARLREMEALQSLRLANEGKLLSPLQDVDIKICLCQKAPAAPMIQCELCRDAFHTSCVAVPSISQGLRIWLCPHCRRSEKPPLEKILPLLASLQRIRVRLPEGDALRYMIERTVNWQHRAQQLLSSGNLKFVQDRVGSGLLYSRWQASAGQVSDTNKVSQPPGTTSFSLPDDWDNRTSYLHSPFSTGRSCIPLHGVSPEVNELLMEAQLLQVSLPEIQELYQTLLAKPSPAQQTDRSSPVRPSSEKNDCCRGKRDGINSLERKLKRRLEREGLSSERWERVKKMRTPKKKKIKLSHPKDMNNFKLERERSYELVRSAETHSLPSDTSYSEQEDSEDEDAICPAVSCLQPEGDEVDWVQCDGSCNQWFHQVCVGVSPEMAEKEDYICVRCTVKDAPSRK
#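 qHTS format, multiple compound concentrations. Buffer 50 mM HEPES pH 7.5/0.01% Tween-20; 200 nM KDM5BΔAP final; 10 min compound preincubation; substrate-mix levels 12.5 µM peptide, 25 µM α-KG, 0.25 mM NAD⁺; 30 min RT; ΔRFU.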
# IP6K1 inhibitor: IP6K1 kinase inhibition; Q92551; IP6K1 kinase, ADP-Glo luminescence, 2 h; active compounds read low; activity change, % (series mostly up to about 58 µM); hit rate 0.81% among 140,000; in the data active = activity change below about -25%; note: % is set by controls: 0 for no effect and ±100 for the full control effect
#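 ADP-Glo luminescence measures ADP made by human IP6K1 during a 2 h RT reaction with ATP/IP6 (mix at 1.3 mM/130 uM); top library doses 57.5 and 19.1 uM final.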
# SNCA expr inh: SNCA gene expression inhibition. HEK-293 SNCA-luciferase knock-in, luminescence, 24 h. Potency, µM (highest dose often 57.2 µM), without a hit: at the top dose activity change, negative = inhibition, most hits filed as inhibitors. hit rate 0.17% among 140,000. AID 1671194;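 note: potency is the fitted concentration of half-maximal effect; plate controls were DMSO cells for no effect and cell-free wells for full effect; nearly all actives have a fitted effect of over 45% in size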
# SNCA viab count: cell viability loss counter-screen; Potency, µM (series often up to 57.1 µM), for the others: top-dose activity change, negative = cytotoxicity, usual class: cytotoxic; hit rate 0.12% among 150,000; HEK-293-SNCA-luc viability, GF-AFC fluorescence, 24 h;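 note: potency is the fitted concentration of half-maximal effect; 0% = DMSO-treated cells and -100% = medium-only wells without cells; nearly all actives have a fitted effect of over 30% in size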
#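 HEK-293-SNCA-luc cells (1500/well) plated 24 h, then exposed 24 h to a dilution series; GF-AFC added 30 min at 37C, fluorescence 405/540 nm; normalised to medium-only and DMSO wells, Hill fit.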
# IP6K1 inh cnf: confirmation of human IP6K1 inhibitors. shares compounds with IP6K1 inhibitor. recombinant IP6K1 kinase, ADP-Glo luminescence, 2 h. Potency, µM (doses to about 49 µM), inactives show at the highest dose activity change, negative = inhibition, actives largely listed as inhibitors. hit rate 13% among 1,200; note: potency is the fitted concentration of half-maximal effect; % is set by controls: 0 for no effect and ±100 for the full control effect; nearly all actives have a fitted effect of over 65% in size
# * marks the source's active call; other numbers are inactive results; i = inactive; ? = inconclusive; / = no result shown; [ ] = dose if it differs, or a comment. Unless noted, calls come from the whole dose curve; as a rule, active = well fitted curve in the direction sought with a large enough effect; inconclusive = small, poorly fitted or top-dose-only effect, or another doubt; inactive = no such curve, though single readings can be large; an effect the other way counts as inactive or inconclusive.
SMILES,KDM5B inh,IP6K1 inhibitor,SNCA expr inh,SNCA viab count,IP6K1 inh cnf
O=C(NOC[C@H](O)CO)c1ccc(F)c(F)c1Nc1ccc(I)cc1F,/,-6,-17%,-5%,-1%
O=C(NCc1ccccc1)c1cc(-c2ccc(Cl)cc2Cl)c2nncn2n1,/,13,12%,-14%[12.5 µM],/
Cn1cccc1C(=O)NCc1nnc2ccc(-c3ccccc3)nn12,i,3,10%,3%,/
COCCN1C[C@@H]2[C@H](c3ccccc31)[C@@H](CO)[C@@H](c1ccccc1)N2C(=O)C1CC1,/,-14,/,/,/
COCCN(Cc1cccs1)S(=O)(=O)c1cc(-c2cc(C)no2)ccc1C,i,-33*,-25%,-4%,?
O=S(=O)(NC1CCN(c2ccc3nnc(-c4ccccc4)n3n2)CC1)c1cccs1,/,-27*,/,/,?
CCOC(=O)Cn1c(=N)n(Cc2ccc(C(C)(C)C)cc2)c2ccccc21,?,-27*,?,?,2%
Cc1oc2ncn(CC(C)C)c(=O)c2c1C(=O)NCCCN(Cc1ccccc1)C(C)C,i,-29*,21%,2%,-3%
O=C1CO[C@H]2CN(c3ncccn3)C[C@H]2N1CC1CCCCC1,35µM*,-27*,-9%[87.6 µM],-12%[87.6 µM],-12%
Cc1[nH]c(/C=C2\C(=O)Nc3ccccc32)c(C)c1CCC(=O)O,/,/,/,/,9%
CCC(=O)N1CCc2cc(OC)c(OC)cc2C1COc1ccc2c(C)cc(=O)oc2c1 (stereo unspecified),i,-31*,22%,-4%,-3%
Nc1c(S(=O)(=O)O)cc(Nc2ccc(Nc3nc(Cl)nc(Nc4ccc(S(=O)(=O)O)cc4)n3)c(S(=O)(=O)O)c2)c2c1C(=O)c1ccccc1C2=O,/,/,-5%,-16%,2.9µM*
COc1ccc(Nc2ccnc(N3CCN(C(=O)c4cccc(OC)c4)CC3)n2)cc1,/,-7,-11%,-22%,/
Cc1cccc2c1O[C@H]1[C@H](CO)CN(C(=O)CC(C)C)[C@@H]21,/,10,/,/,/
COc1cccc(CCC(=O)N2C[C@@H]3CC[C@H](C2)N(CC2CCC2)C3=O)c1,i,-31*,14%,6%,-11%
Oc1cccc(-c2nc(N3CCOCC3)c3oc4ncccc4c3n2)c1,/,/,?,-9%[87.6 µM],?
Cc1ncccc1-c1nc2cc(C(=O)N3CCCCC3)ccc2o1,/,-1,57%,8%,/
COc1ccc(C2=C(C)C(=O)N(Cc3ccc(C(=O)Nc4ccc(F)cc4C)cc3)S2(=O)=O)cc1,?,-30*,?,-2%,-1%
Cc1cccc(CN2CCNc3cc(-c4ccnc(C)c4)ncc3C2)c1,?,-29*,0%[87.6 µM],?,-17%
CNC(=O)[C@H]1C[C@]2(CCCCN(CCO)C2=O)N(C(=O)Cc2cccs2)[C@H]1c1ccco1,/,-5,/,/,/
COCCN1C(=O)c2cccn2CC1CNC(=O)c1ccc(-n2c(C)ccc2C)cc1 (stereo unspecified),/,5,-10%,-10%,/
COc1ccc(OC)c([S+](=O)([O-])c2nnn3c2nc(NC2CCCC2)c2ccccc23)c1,?,3,13%,-6%,/
COc1ccccc1CC(=O)NCc1nnc2cc(-c3nc(C)no3)ccn12,?,15,16%,-3%,/
CCOC(=O)[C@@H]1CN(C(=O)CC(C)(C)C)[C@H]2c3cccc(C)c3O[C@@H]12,/,8,/,/,/
O=C(NC1CCc2nnc(C3CC3)n2CC1)c1cccs1 (stereo unspecified),i,6,3%,-14%,/
SMILES,KDM5B inh,IP6K1 inhibitor,SNCA expr inh,SNCA viab count,IP6K1 inh cnf
CCCCCNC(=O)[C@@H]1CCCN1c1ccnc2ccnn12,/,-5,/,/,/
Cn1cc(-c2ccc3nnc(C(F)(F)c4ccc5ncccc5c4)n3n2)cn1,/,1,-15%,-4%,-19%
COc1ccc(C(=O)N(Cc2cc(OC)c(OC)c(OC)c2)CC2CCCO2)cc1 (stereo unspecified),?,-25*,25%,?,5%
COc1ccc(-c2cc(NCCO)nc3[nH]ccc23)cc1C(F)(F)F,?,12,-3%,3%,/
CC(Oc1ccccc1)C(=O)Nc1ccccc1C(=O)OCc1cc(=O)n2nc(C3CC3)sc2n1 (stereo unspecified),i,-27*,-2%,1%,0%
COc1ccc(-c2cc3c(=O)n(CCNC(=O)c4ccc(C#N)cc4)ccn3n2)cc1,?,-11,-1%,-4%,/
O=C(c1ccccc1)N1CCCN(c2ccnc3ccnn23)CC1,/,-26*,2%[87.6 µM],12%[87.6 µM],13%
Cn1ncc2c(C(=O)NCC#N)cc(-c3cccc(F)c3)nc21,/,20,/,/,/
Cn1ncc2c(Nc3cccc(F)c3)ncnc21,?,-28*,18%,4%,?
NCC(=O)Nc1ccc(-n2nc(C(F)(F)F)cc2-c2ccc3c(ccc4ccccc43)c2)cc1,/,-35*,34%,?,?
COc1cccc(CNC(=O)c2nn(C)c3c2CSc2ccccc2-3)c1,?,-32*,-4%,-1%,?
O=C(C1CCCN1c1nccc(Nc2ccccc2F)n1)N1CCN(Cc2ccccc2)CC1 (stereo unspecified),/,-7,5%,5%[12.5 µM],/
CCOC(=O)c1c(NC(C)=O)c2c3c(sc2n1Cc1nc(-c2ccccc2Cl)oc1C)CCCC3,?,-30*,?,-23%,11%
COc1ccc(CNS(=O)(=O)c2cc3c(cc2C)n(C)c(=O)c(=O)n3C)cc1,i,-11,5%,-16%,/
O=C(NCCc1ccccc1F)c1ccc2nnc(Cc3ccc(Cl)cc3)n2c1,/,2,67%,-16%,/
O=c1cc(N2CCOCC2)oc2c(Nc3ccccc3)nccc12,i,-8,21%[87.6 µM],5%[87.6 µM],/
CC(C)Cc1nn2c(=O)cc(COC(=O)c3ccccc3NC(=O)c3ccccc3)nc2s1,i,-28*,-17%,8%,-6%
Cc1cccc(NC(=O)C2CC(=O)N(c3n[nH]c4cccc(F)c34)C2)c1 (stereo unspecified),?,-10,-9%,-5%,/
COc1ccc(CC(=O)NC2CCN(c3nccc(Nc4ccccc4OC)n3)CC2)cc1,/,0,-7%,6%,/
O=C(NCc1ccc(Cl)cc1)c1ccc2cncn2c1,?,4,17%[87.6 µM],3%[87.6 µM],/
CCN1CC(c2ccccc2)CC2(CCN(C(=O)COC)CC2)C1 (stereo unspecified),i,-27*,5%,-8%,-12%
CC(C)(C)c1nc(C(=O)NCCc2ccc(Cl)cc2)n2ccccc12,?,-5,-5%,0%,/
NC(=O)Cc1c[nH]c2ncc(-c3ccc(F)c(Cl)c3)cc12,40µM*,-36*,5%[87.6 µM],4%[87.6 µM],?
Cc1ccc(S(=O)(=O)NC[C@H]2O[C@H](Cc3cc(-c4cccc(O)c4)on3)CC[C@@H]2O)cc1,i,-11,?,4%,/
Cn1cc(-c2cc(=O)c3ccnc(NC4CCOCC4)c3o2)cn1,i,-17,-8%[87.6 µM],12%[87.6 µM],/
CCN(CC)S(=O)(=O)c1cccc(NS(=O)(=O)c2ccc3ccccc3c2)c1,i,/,/,/,/
Cc1cc2c(cc1S(=O)(=O)NCc1ccc(F)cc1)n(C)c(=O)c(=O)n2C,?,-26*,5%,11%,-18%
COc1cccc(NC(=O)c2nnn(Cc3ccc(OC)c(Br)c3)c2N)c1,i,-27*,43%,3%,?

# Screening data as filed in PubChem BioAssay.
